# Experimental data: PubChem BioAssay (EPA / NIEHS)
# Calls of active or inactive are those of the source. How the source made its calls: active means hit-call score of the fitted dose curve at least 0.9, where 1 is the maximum; inactive means score below 0.9.
# Test: CCTE_Padilla_ZF_Score.Living: CCTE's 144 Hour Post-fertilization zebrafish Assay Score for Viability, Padilla Lab (AID 2284410);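 further: larval death at 6 dpf judged by absent heartbeat or coagulation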
# Description: CCTE_Padilla_ZF_Phenotype_Score is a whole embryo, multiplexed assay using zebrafish ova exposed for 144 hours post fertilization on a 96-well plate.CCTE_Padilla_ZF_Score.Living is one of one assay component(s) measured or calculated from the CCTE_Padilla_ZF_Phenotype_Score assay. It is designed to make measurements of zebrafish development as detected with brightfield microscopy of developing zebrafish embryos.Data from the assay component CCTE_Padilla_ZF_Score.Living was analyzed into 1 assay endpoints. This assay endpoint, CCTE_Padilla_ZF_Score.Living, was analyzed in the positive analysis fitting direction relative to DMSO as the negative control and baseline of activity. Using a type of viability reporter, gain-of-signal activity can be used to understand changes in developmentals as they relate to the whole embryo. To generalize the intended target to other relatable targets, this assay endpoint is annotated to the zebrafish development intended target family, where the subfamily is embryonic mortality.
# Zebrafish husbandry: Wild type adult zebrafish (Danio rerio; undefined outbred stock obtained from Aquatic Research Organisms, Hampton, NH, 03842) were housed in an AAALAC-approved animal facility at 28C with a 14:10 h light: dark cycle (lights on at 08:30 h). Adult fish (2-3 females per male; density = 15-20 adults per tank) were kept in one of several 9-liter (L) flow-through colony tanks (Aquaneering Inc., San Diego, CA). All adults in a colony tank were placed in a 2 L (static) breeding tank (Aquatic Habitats, Apopka, FL) one hour prior to light onset. Typically, adults from two to three colony tanks were mated on the same day. Two hours after light onset the adults were returned to the colony tank. All embryos were gathered from each breeder tank, pooled, and placed in a 28C water bath for 2 h, followed by two washes with 0.06% bleach (v/v) in 10% Hanks' Balanced Salt Solution (13.7 mM NaCl 0.54 mM KCl, 25 uM Na2HPO4, 130 uM CaCl2 100 um MgSO4 and 420 um NaHCO3,), hereafter referred to as Hanks' solution, for 5 min in order to remove any residual bacteria or fungi. Immediately following washing, the embryos were examined, and healthy embryos were separated from dead or unfertilized eggs and moved into fresh Hanks'. Chemical exposures: Zebrafish embryos were exposed in 96-well plates. Between 6- and 8-hours post fertilization (hpf), healthy embryos (with chorions) were transferred, one embryo per well, into 96 well (0.5 mL) microtiter plates (Cell Culture-Treated, Flat-Bottom Microplate 96 well [Corning Costar, Kennebunk, ME; Cat 09-761-145]) filled with 200 uL of Hanks' solution. A random number generator was used to assign the order in which the rows of embryos were plated in 96 well plates each week. After plating, the embryos were dosed with 0.8 uL of the chemical dosing solution then immediately sealed with AlumaSeal II (Excel Scientific Inc, Victorville, CA) to prevent volatilization of the chemicals, and then placed in a leakproof secondary container. These containers were placed in an incubator maintained on a 14:10 h light: dark cycle at 26C for rearing. On 5 dpf, live larvae were gently moved out of the plate with test chemicals and into a new 96 well mesh plate (Millipore Corp., Bedford, MA) with just the Hanks' solution. Once within the mesh well plate, the animals were rinsed with 400 uL of fresh Hanks' three times, and then the plates were covered with a non-adhesive material (Microseal A, BioRad, Hercules, CA), plate lid added, and then plate sides wrapped in Parafilm (PM992, Bermis Company, Neenah, WI), and returned to the incubator. […]
Compound,outcome,AC50
O=C(O)C=CC(F)(C(F)(F)F)C(F)(F)F,inactive,
CC(O)C(F)(F)C(F)(F)F (centres undefined),inactive,
OCC(F)(F)OC(F)(F)C(F)(F)OC(F)(F)CO,inactive,
OCC(F)(F)OC(F)(F)C(F)(F)OC(F)(F)C(F)(F)OC(F)(F)F,,88.8 µM (active)
O=C(O)C(F)(F)OC(F)(F)C(F)(F)OC(F)(F)C(=O)O,inactive,
OCC(F)(F)OC(F)(F)C(F)(F)OC(F)(F)C(F)(F)OC(F)(F)CO,,32.1 µM (active)
O=C(O)C(F)(F)C(F)(F)C(=O)O,inactive,
O=C(O)C(F)(OC(F)(F)C(F)(F)C(F)(F)F)C(F)(F)F (centres undefined),inactive,
O=S(=O)(F)C(F)(F)C(F)(F)C(F)(F)C(F)(F)C(F)(F)C(F)(F)C(F)(F)C(F)(F)F,inactive,
O=C(O)C(F)(F)OC(F)(F)C(F)(F)OC(F)(F)F,inactive,
NC(=O)C(F)(F)C(F)(F)F,inactive,
COC(=O)C(F)(F)C(F)(F)OC(F)(C(F)(F)F)C(F)(F)OC(F)=C(F)F (centres undefined),inactive,
C=CC(=O)OCC(F)(F)C(F)F,,20.7 µM (active)
FC(F)(F)C(F)(C(F)(F)F)C(F)(F)C(F)(F)CC1CO1 (centres undefined),inactive,
